{"source": "PubChem BioAssay AID1251", "about": "(SRMLSC, 2008)", "experiment": "inhibitors of arbovirus infection in cells – cell-based, full library, 10K replicate subset, primary screen (AID 1251)", "key": {"[1]": {"details": "arbovirus infection cell-based antiviral screen, at 10 µM, stronger effect = higher value"}}, "note": "Values joined by “and” are separate entries in the source; they are usually repeats but may differ in a detail not shown here. Equal entries are not always repeated. Out of some 200,000 compounds screened, about 720 (0.36%) were called active. This is one part of a sample in which actives are shown more often than they occur. Rule as the data show it: active = inhibition above about 30%; inactive = the rest, inconclusive results apart.", "data": [{"smiles": "CN(C)CCCNC(=O)/C=C/c1ccc(OCc2c(F)cccc2Cl)cc1", "values": [{"measurement": "inhibition", "setting": "[1]", "value": "-27.3% (inactive)"}]}, {"smiles": "O=C(CN1CCN(S(=O)(=O)/C=C/c2ccccc2)CC1)Nc1ccc(N2CCOCC2)cc1", "values": [{"measurement": "inhibition", "setting": "[1]", "value": "-11% (inactive)"}]}, {"smiles": "N#Cc1c(-c2ccc(F)cc2)nc(-c2ccccc2)[nH]c1=O", "values": [{"measurement": "inhibition", "setting": "[1]", "value": "6% (inactive)"}]}, {"smiles": "COc1ccc(C)cc1NC(=O)C(OC(=O)c1cccc(S(=O)(=O)N(C)c2ccccc2)c1)c1ccccc1", "note": "(stereo not given)", "values": [{"measurement": "inhibition", "setting": "[1]", "value": "2.04% (inactive)"}]}, {"smiles": "CNC(=S)N1CCN(c2ccccn2)CC1", "values": [{"measurement": "inhibition", "setting": "[1]", "value": "8.2% (inactive)"}]}, {"smiles": "C=CCn1c(P(C)(=O)O)nc2ccccc21", "values": [{"measurement": "inhibition", "setting": "[1]", "value": "-2% (inactive) and 0.03% (inactive)"}]}, {"smiles": "Cc1ccc(CN2CCN(Cc3ccc4ncccc4c3)CC2CCO)cc1", "note": "(stereo not given)", "values": [{"measurement": "inhibition", "setting": "[1]", "value": "4.14% (inactive)"}]}, {"smiles": "CCCCNC(=O)Nc1c(C)cc(SC#N)cc1C", "values": [{"measurement": "inhibition", "setting": "[1]", "value": "-9.26% (inactive)"}]}, {"smiles": "O=C(Nc1nnc(SCc2ccc(Cl)cc2Cl)s1)C1COc2ccccc2O1", "note": "(stereo not given)", "values": [{"measurement": "inhibition", "setting": "[1]", "value": "30.9% (active)"}]}, {"smiles": "O=C(Nc1nnc(SCc2c(Cl)cccc2Cl)s1)C1CCCO1", "note": "(stereo not given)", "values": [{"measurement": "inhibition", "setting": "[1]", "value": "-0.49% (inactive)"}]}, {"smiles": "O=C(Nc1nc(-c2ccncc2)cs1)C1COc2ccccc2O1", "note": "(stereo not given)", "values": [{"measurement": "inhibition", "setting": "arbovirus infection cell-based antiviral screen; at 10 µM; stronger effect = higher value", "value": "-2.24% (inactive)"}, {"measurement": "inhibition", "setting": "arbovirus infection cell-based antiviral screen; measured here: 10K subset replicate screen; at 10 µM; stronger effect = higher value", "value": 4.95, "unit": "%"}]}, {"smiles": "CC(=O)Nc1ccc(OCCC[n+]2cccc(C(=O)[O-])c2)cc1", "values": [{"measurement": "inhibition", "setting": "[1]", "value": "1.68% (inactive)"}]}, {"smiles": "CCN(c1ccc(NC(=O)COC(=O)CCc2nc3ccccc3n2-c2ccccc2)cc1)C(C)C", "values": [{"measurement": "inhibition", "setting": "[1]", "value": "-15.1% (inactive)"}]}, {"smiles": "Cc1c(Cl)cccc1NC(=O)Nc1ccc(C(=O)N2CCCC2)cc1", "values": [{"measurement": "inhibition", "setting": "[1]", "value": "-2.79% (inactive)"}]}, {"smiles": "O=C1NC(=Nc2ccc(Cl)cc2)SC1Cc1cccc(Cl)c1Cl", "note": "(stereo not given)", "values": [{"measurement": "inhibition", "setting": "[1]", "value": "30.2% (active)"}]}, {"smiles": "NC1=NC(=O)C(Cc2cccc(Cl)c2Cl)S1", "note": "(stereo not given)", "values": [{"measurement": "inhibition", "setting": "[1]", "value": "9.95% (inactive)"}]}, {"smiles": "O=C1N/C(=N\\N=C\\c2ccco2)SC1Cc1ccc(F)cc1", "note": "(stereo not given)", "values": [{"measurement": "inhibition", "setting": "[1]", "value": "29.1% (inactive)"}]}, {"smiles": "Cc1ccc(C)n1NC(=O)c1ccc([N+](=O)[O-])cc1", "values": [{"measurement": "inhibition", "setting": "[1]", "value": "0.14% (inactive)"}]}, {"smiles": "CCOC(=O)c1c(Cc2ccc(Cl)cc2)c[nH]c1C", "values": [{"measurement": "inhibition", "setting": "[1]", "value": "-0.75% (inactive)"}]}, {"smiles": "COc1cccc2c(O)cc(=O)n(C)c12", "values": [{"measurement": "inhibition", "setting": "[1]", "value": "-3.62% (inactive)"}]}, {"smiles": "Cc1nc(CNS(=O)(=O)c2ccc(Oc3ccccc3)cc2)cs1", "values": [{"measurement": "inhibition", "setting": "[1]", "value": "10.3% (inactive)"}]}, {"smiles": "Cc1ccc(S(=O)(=O)NCc2csc(C)n2)c(C)c1", "values": [{"measurement": "inhibition", "setting": "[1]", "value": "12.2% (inactive)"}]}, {"smiles": "Cc1nc(CNS(=O)(=O)c2cccnc2)cs1", "values": [{"measurement": "inhibition", "setting": "[1]", "value": "32.7% (active)"}]}, {"smiles": "N#C/C(=C\\c1ccc(N2CCOCC2)o1)C(=O)N1CCOCC1", "values": [{"measurement": "inhibition", "setting": "[1]", "value": "-2.38% (inactive)"}]}, {"smiles": "N#Cc1c(NC(=O)CCCl)sc2c1CCCCC2", "values": [{"measurement": "inhibition", "setting": "[1]", "value": "-2.94% (inactive)"}]}, {"smiles": "N#Cc1c(NC(=O)C2CC(Cl)=CCC2C(=O)O)sc2c1CCCCC2", "note": "(stereo not given)", "values": [{"measurement": "inhibition", "setting": "[1]", "value": "31.9% (active)"}]}, {"smiles": "N#Cc1c(NC(=O)C2CCCO2)sc2c1CCCCC2", "note": "(stereo not given)", "values": [{"measurement": "inhibition", "setting": "[1]", "value": "6.23% (inactive)"}]}, {"smiles": "CC(=O)Nc1ccc(S(=O)(=O)NCC(=O)OCc2cc(=O)oc3ccc4ccccc4c23)cc1", "values": [{"measurement": "inhibition", "setting": "[1]", "value": "2.02% (inactive)"}]}, {"smiles": "Cc1cc(C)n2nc(C(=O)N(C)C(c3ccccc3)c3ccccc3)nc2n1", "values": [{"measurement": "inhibition", "setting": "[1]", "value": "24.9% (inactive)"}]}, {"smiles": "COc1cc(C(=O)NCc2ccc(-n3cccc3)cc2)cc(OC)c1OC", "values": [{"measurement": "inhibition", "setting": "[1]", "value": "2.99% (inactive)"}]}, {"smiles": "N#Cc1ccccc1Sc1ccccc1C(=O)OCC(=O)NC1CCCCC1", "values": [{"measurement": "inhibition", "setting": "[1]", "value": "5.04% (inactive)"}]}, {"smiles": "COC(=O)C1=C(NC(=O)C(C)(C)C)CCS1", "values": [{"measurement": "inhibition", "setting": "[1]", "value": "2.37% (inactive)"}]}, {"smiles": "Cc1ccnc(NS(=O)(=O)c2ccc(NC(=O)c3ccc(S(=O)(=O)N(C)C)cc3)cc2)n1", "values": [{"measurement": "inhibition", "setting": "[1]", "value": "14.3% (inactive)"}]}, {"smiles": "Cc1c(CCOC(=O)CC23CC4CC(CC(C)(C4)C2)C3)sc[n+]1Cc1ccc([N+](=O)[O-])cc1", "values": [{"measurement": "inhibition", "setting": "[1]", "value": "-19.1% (inactive)"}]}, {"smiles": "COC(=O)C1=C(C(=O)OC)C(c2cc([N+](=O)[O-])ccc2O)c2sc(=O)[nH]c2S1", "note": "(stereo not given)", "values": [{"measurement": "inhibition", "setting": "[1]", "value": "-2.76% (inactive)"}]}, {"smiles": "Cc1ccc(NC(=O)c2ccccn2)cc1S(=O)(=O)N1CCOCC1", "values": [{"measurement": "inhibition", "setting": "[1]", "value": "20% (inactive)"}]}, {"smiles": "Cc1cccc(NC(=O)NC(=S)NC(=O)c2ccccc2)c1", "values": [{"measurement": "inhibition", "setting": "[1]", "value": "10.4% (inactive)"}]}, {"smiles": "CCC(=O)NCc1cc(-c2nn(C)c(=O)c3ccccc23)ccc1OC", "values": [{"measurement": "inhibition", "setting": "[1]", "value": "-10.6% (inactive)"}]}, {"smiles": "O=C(COC(=O)c1ccccc1F)Nc1cc(S(=O)(=O)N2CCOCC2)ccc1N1CCCC1", "values": [{"measurement": "inhibition", "setting": "[1]", "value": "3.02% (inactive)"}]}]}
